For assay [1], the target named is Lysosomal acid glucosylceramidase (Homo sapiens) (UniProt P04062). Kind of assay: Glucocerebrosidase-p2 (AID 348; in the data active means potency below about 10 µM; further: potency means the concentration at half of the fitted maximal effect). The following applies: purified GBA, blue fluorogenic substrate, 40 min. In a few lines:
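Normal human glucocerebrosidase (0.2 nM) with blue fluorogenic substrate (80 uM final) in citrate/phosphate pH 5.9 with 10mM sodium taurocholate, 0.01% tween-20; 40 min RT, NaOH/glycine stop; fluorescence Ex 365/Em 440; AC50 from a titration from 0.6 nM upwards.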

A short description of assay [2]: AP1 Signaling Pathway (AID 357).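 Further: ME-180 reporter cells stimulated with EGF at its EC50 level; on the % scale 0 is the no-effect control and ±100 the full control effect.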 The following applies: ME-180 AP-1-bla reporter, EGF-induced, beta-lactamase ratio, 5 h; at 7.69 µM (top of the series) unless noted. In a few lines: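 First, ME-180 AP-1-bla cells were cultured overnight at 37 °C in low-serum Opti-MEM. Next, titrated compounds with EC50 EGF were incubated 5 hours. Finally, CCF4 was added for 2.5 hours and the 460/530 nm ratio recorded.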

Assay [3] addresses Cytochrome P450 1A2 (Homo sapiens) (UniProt P05177). Description: p450-cyp1a2 (AID 410; calls by dose curve; further: potency means the concentration at half of the fitted maximal effect;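 on activity change, negative = inhibition: -100% = full effect of reference inhibitor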). Conditions: recombinant CYP1A2, luciferin-ME demethylation, luminescence; series mostly up to 11.4 µM. In a few lines:
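O-Demethylation of luciferin 6' methyl ether by human CYP1A2 is monitored as luciferase luminescence. Substrate sits at Km (100uM); enzyme is 20nM. Values are scaled to 57 uM furafylline as maximal inhibition.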

Assay [4] can be described thus: NFAT Signaling Pathway (AID 444).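 Further: carbachol stimulus at about its EC50 of 1 µM final; on the % scale 0 is the no-effect control and ±100 the full control effect.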 The following applies: Jurkat NFAT-bla M1, carbachol, beta-lactamase ratio, 5 h; at 7.69 µM (top of the series) unless noted. Summed up:
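Jurkat cells carrying an NFAT-driven β-lactamase reporter and co-transfected muscarinic M1 receptor were treated with compound plus carbachol (1 uM final, an EC50 level) for 5 h at 37 °C. CCF4 loading followed for 1 h at RT; 460/530 nm ratio gave %activity.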

Assay [5] in a line: Stat Signaling Pathway (AID 446).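 Further: ME-180 cervical cancer cells given 40 pM IL-6 alongside compound; SIE-controlled beta-lactamase reporter measured as 460/530 nm FRET emission ratio; on the % scale 0 is the no-effect control and ±100 the full control effect.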 The following applies: ME-180 SIE beta-lactamase reporter, IL-6 stimulated, 5 h; at 7.69 µM (top of the series) unless noted. Summed up: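 Normalization used AC90 stimulation (300 pM IL-6) and AC90 inhibition (125 nM pan-JAK inhibitor at 40 pM IL-6). The underlying signal is SIE-driven beta-lactamase in ME-180 cells after 5 h IL-6 exposure with compound.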

Assay [6] concerns the target Glucocorticoid receptor (Homo sapiens) (UniProt P04150). Kind of assay: GR-EFC Redistribution (AID 451; calls by dose curve; further: potency means the concentration at half of the fitted maximal effect). Conditions: CHO-K1 GR-EFC translocation, beta-gal luminescence, 2 h. In a few lines:
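CHO-K1 cells stably expressing nuclear-localized β-gal enzyme acceptor and GR fused C-terminally to the enzyme donor fragment; ligand-driven nuclear translocation restores β-gal by complementation. Compounds titrated up to 46 uM final, 2 h at 37 °C; luminescence read.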

The target in assay [7] is 3',5'-cyclic-AMP phosphodiesterase 4B (Homo sapiens) (UniProt Q07343). Kind of assay: qHTS Assay for Inhibitors of PDE-IV (AID 607; active means well fitted activation curve with a large enough effect in the main read-out, with a control signal flat, not every such curve was filed as active; further: % of control where 0% means no effect). The following applies: HEK293 ACTOne CNG channel cells, membrane potential fluorescence; series mostly up to 22.9 µM. In a few lines:
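HEK293 ACTOne cells with CNG channel (1000/well), endogenous PDE4; membrane potential dye, compounds up to 22.9 uM final. Fluorescence Ex 535/Em 590; RO 20-1724 (100 uM final) as reference.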
On the technique in general: Quantitative high-throughput screening tests each substance at several concentrations.

For assay [8], the target named is Glucocorticoid receptor (Homo sapiens) (UniProt P04150). Kind of assay: GR-GFP Redistribution (AID 450;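 active means compounds whose dose series gives a full or clear partial fitted curve of increased nuclear translocation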; further: potency means the concentration at half of the fitted maximal effect). The following applies: U2OS GR-GFP nuclear translocation, laser cytometry, 2 h.
Glucocorticoid receptor (Homo sapiens), sequence (P04150 whole entry, looked up, the tested form may be a part): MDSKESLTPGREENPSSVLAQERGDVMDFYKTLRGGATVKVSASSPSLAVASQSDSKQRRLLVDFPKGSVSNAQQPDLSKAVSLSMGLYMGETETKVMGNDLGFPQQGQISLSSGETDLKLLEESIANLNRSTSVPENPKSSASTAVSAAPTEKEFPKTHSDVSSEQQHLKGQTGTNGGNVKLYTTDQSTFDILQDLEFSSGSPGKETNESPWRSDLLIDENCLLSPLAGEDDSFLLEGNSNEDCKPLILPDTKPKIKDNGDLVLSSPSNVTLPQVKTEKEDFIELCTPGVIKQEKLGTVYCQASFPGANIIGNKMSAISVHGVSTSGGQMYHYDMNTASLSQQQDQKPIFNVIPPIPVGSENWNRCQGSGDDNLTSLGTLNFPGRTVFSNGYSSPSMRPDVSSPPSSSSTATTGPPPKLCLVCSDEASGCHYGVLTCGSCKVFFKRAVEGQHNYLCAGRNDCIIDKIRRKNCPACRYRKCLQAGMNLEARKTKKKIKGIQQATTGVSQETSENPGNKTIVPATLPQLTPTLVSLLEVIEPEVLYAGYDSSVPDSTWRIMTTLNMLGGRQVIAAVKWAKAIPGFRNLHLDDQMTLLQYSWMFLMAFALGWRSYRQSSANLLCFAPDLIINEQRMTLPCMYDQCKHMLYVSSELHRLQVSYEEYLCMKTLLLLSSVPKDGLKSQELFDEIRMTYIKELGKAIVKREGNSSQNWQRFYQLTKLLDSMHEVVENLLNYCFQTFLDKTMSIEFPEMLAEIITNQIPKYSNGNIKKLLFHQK
Assay [9] has as its target Mitogen-activated protein kinase 10 (Mus musculus) (UniProt Q61831). Kind of assay: JNK3 AlphaScreen Assay (AID 530).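 Further: kinase came from lysate of stimulated human HepG2 cells; signal reports phosphorylation of biotinylated GST-cJun 1-79 at Ser73 with 10 µM ATP; on the % scale 0 is the no-effect control and ±100 the full control effect.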 The following applies: JNK3 lysate, c-Jun phosphorylation; series mostly up to 11.4 µM. Summed up:
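Phosphorylation of biotinylated GST-cJun(1-79) at Ser73 is measured by AlphaScreen proximity luminescence. Enzyme is JNK3 in HepG2 lysates activated with interleukin-1beta and tumor necrosis factor alpha; ATP is 10 uM final.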
On the technique in general: Alpha assays give light when donor and acceptor beads are brought close together.

Assay [10] has as its target Cytochrome P450 2D6 (Homo sapiens) (UniProt P10635). Description: qHTS Assay for Inhibitors and Substrates of Cytochrome P450 2D6 (AID 891; active means well fitted curve in the direction sought with a large enough effect; an effect the other way counts as inactive or inconclusive; further: potency means the concentration at half of the fitted maximal effect; nearly all actives have a fitted effect of over 60% in size). Conditions: recombinant CYP2D6, luciferin-ME EGE luminescence; series mostly up to 11.4 µM. In a few lines: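 Luminescent read-out of luciferin formed by 5 nM human CYP2D6 demethylating 30 uM Luciferin-ME EGE (Km level) over 60 min at room temperature after NADPH regeneration addition. Data normalized to full inhibition by 1.43 uM quinidine.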

Assay [11] addresses Cytochrome P450 3A4 (Homo sapiens) (UniProt P08684). Description: qHTS Assay for Activators of Cytochrome P450 3A4 (AID 885; active means well fitted curve in the direction sought with a large enough effect; an effect the other way counts as inactive or inconclusive; further: nearly all actives have a fitted effect of over 65% in size). Conditions: recombinant CYP3A4, Luciferin-PPXE luminescence, 60 min; series mostly up to 11.4 µM. In a few lines: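 Human CYP3A4 dealkylates Luciferin-PPXE to luciferin, which luciferase detection converts to light. Substrate was at its KM (25uM), buffer 200mM KPO4, reaction 60 min at RT.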

Assay [12] addresses Cytochrome P450 2C19 (Homo sapiens) (UniProt P33261). Description: qHTS Assay for Inhibitors and Substrates of Cytochrome P450 2C19 (AID 899; active means well fitted curve in the direction sought with a large enough effect; an effect the other way counts as inactive or inconclusive; further: on the % scale 0 is the no-effect control and ±100 the full control effect; nearly all actives have a fitted effect of over 60% in size). The following applies: recombinant CYP2C19, luciferin-H EGE luminescence; series mostly up to 11.4 µM. Summed up: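 In 50mM KPO4, the reaction held 5nM enzyme and KM-level (10uM) Luciferin-H EGE; it ran 60 min at 37C after NADPH regeneration and a 10 min compound preincubation. Luminescence values were scaled to 57uM ketoconazole as complete inhibition.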

The nature of assay [13]: qHTS Assay for Identification of Small Molecule Agonists for Hypoxia Response Element Signaling Pathway (AID 914; active means well fitted activation curve with a large enough effect in the signal ratio, with a control signal flat, not every such curve was filed as active; the % refers to the signal ratio; further: % of control where 0% means no effect). The following applies: ME-180 (cervical carcinoma) HRE-bla reporter, beta-lactamase ratio, CoCl2, 17 h; activation: hits give high values. In a few lines: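 In Opti-MEM containing 0.5% dialyzed FBS and 10 mM HEPES, ME-180 HRE-bla cells received a compound titration and EC50 CoCl2. They were incubated 17 hours, then CCF4-loaded 2.5 hours at room temperature before ratio reading.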

Assay [14] addresses ATP-dependent 6-phosphofructokinase (Trypanosoma brucei brucei) (UniProt O15648). Kind of assay: qHTS Assay to Find Inhibitors of T. brucei phosphofructokinase: hit validation (AID 492961; active means well fitted curve in the direction sought with a large enough effect; an effect the other way counts as inactive or inconclusive). Conditions: T. brucei PFK, ADP-Glo luminescence; series mostly up to 51.4 µM. Summed up:
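Reaction: 0.1 M triethanolamine pH 8.0, 5 mM MgCl2, F6P 0.5 mM, ATP 0.1 mM, PFK 1.25 nM, 45 min RT. Read-out: ADP-Glo luminescence. Analysis: concentration-response fits, classed by r2 and efficacy.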

A short description of assay [15]: qHTS profiling for inhibitors of Plasmodium falciparum proliferation (AID 504749; active means well fitted curve in the direction sought with a large enough effect; an effect the other way counts as inactive or inconclusive;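 further: 0% = DMSO vehicle and full inhibition = artemisinin control; nearly all actives have a fitted effect of over 60% in size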). The following applies: P. falciparum in erythrocytes, SYBR Green DNA, 72 h, at 28.7 µM (top of the series). Summed up: (§1)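 Quantitative HTS: compounds pinned into medium, infected erythrocytes added (0.3% parasitemia, 2.5% hematocrit), 72 h culture at 37 C under 5% CO2. Saponin/Triton lysis with SYBR Green I, overnight RT, then fluorescence read.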

A further assay relates to CP192. Described as above. Conditions: P. falciparum in erythrocytes, SYBR Green DNA, 72 h; series mostly up to 28.7 µM. In a few lines: as §1
A further assay has as its system CP203. The description is as above. Conditions: P. falciparum in erythrocytes, SYBR Green DNA, 72 h; series mostly up to 28.7 µM. In a few lines:
as §1

A further assay has as its system W2. The description is as above. Conditions: P. falciparum in erythrocytes, SYBR Green DNA, 72 h; series mostly up to 28.7 µM. In a few lines: as §1

Unmarked numbers belong to inactive results. Results filed as inconclusive are left out. The source made the active and inactive calls. Unless noted, the call rests on the fitted dose curve; in most records, active means well fitted curve in either direction with a large enough effect (not every such curve was filed as active); inconclusive means small, poorly fitted or top-dose-only effect, or another doubt; inactive means flat fitted curve, though single readings scatter.

Cytochrome P450 1A2 (Homo sapiens), sequence (P05177 whole entry, looked up): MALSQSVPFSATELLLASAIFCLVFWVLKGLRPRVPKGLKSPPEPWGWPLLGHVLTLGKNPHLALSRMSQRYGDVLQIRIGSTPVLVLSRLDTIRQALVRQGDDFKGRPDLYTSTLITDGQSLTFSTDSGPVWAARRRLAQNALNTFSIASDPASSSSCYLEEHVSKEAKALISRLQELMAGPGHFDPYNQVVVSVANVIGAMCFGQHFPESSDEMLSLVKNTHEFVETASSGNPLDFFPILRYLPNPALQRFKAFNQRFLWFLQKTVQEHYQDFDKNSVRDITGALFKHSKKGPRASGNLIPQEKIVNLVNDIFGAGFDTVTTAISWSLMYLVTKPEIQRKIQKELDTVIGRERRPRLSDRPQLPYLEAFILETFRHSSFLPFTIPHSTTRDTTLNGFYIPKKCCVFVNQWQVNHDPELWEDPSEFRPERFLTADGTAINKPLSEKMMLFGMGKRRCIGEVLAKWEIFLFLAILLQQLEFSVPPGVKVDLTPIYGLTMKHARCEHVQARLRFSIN
3',5'-cyclic-AMP phosphodiesterase 4B (Homo sapiens), sequence (Q07343 whole entry, looked up): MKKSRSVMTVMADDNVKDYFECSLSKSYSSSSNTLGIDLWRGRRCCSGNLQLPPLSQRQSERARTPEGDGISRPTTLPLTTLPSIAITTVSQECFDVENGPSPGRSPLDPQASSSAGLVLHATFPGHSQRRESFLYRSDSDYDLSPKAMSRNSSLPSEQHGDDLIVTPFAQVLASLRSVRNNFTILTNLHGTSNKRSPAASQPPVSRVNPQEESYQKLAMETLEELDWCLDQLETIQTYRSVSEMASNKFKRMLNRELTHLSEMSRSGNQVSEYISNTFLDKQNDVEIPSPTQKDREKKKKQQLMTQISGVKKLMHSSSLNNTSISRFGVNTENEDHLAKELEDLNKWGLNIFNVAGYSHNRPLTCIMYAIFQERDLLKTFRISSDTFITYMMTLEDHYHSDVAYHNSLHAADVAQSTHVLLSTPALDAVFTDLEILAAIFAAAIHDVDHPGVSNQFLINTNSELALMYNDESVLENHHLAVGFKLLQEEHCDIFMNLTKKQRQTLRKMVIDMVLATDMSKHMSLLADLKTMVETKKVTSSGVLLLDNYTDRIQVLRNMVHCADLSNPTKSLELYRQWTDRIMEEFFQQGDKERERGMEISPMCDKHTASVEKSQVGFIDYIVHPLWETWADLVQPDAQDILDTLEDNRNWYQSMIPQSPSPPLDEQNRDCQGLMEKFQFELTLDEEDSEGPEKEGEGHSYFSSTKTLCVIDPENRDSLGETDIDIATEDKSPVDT
Lysosomal acid glucosylceramidase (Homo sapiens), sequence (P04062 whole entry, looked up): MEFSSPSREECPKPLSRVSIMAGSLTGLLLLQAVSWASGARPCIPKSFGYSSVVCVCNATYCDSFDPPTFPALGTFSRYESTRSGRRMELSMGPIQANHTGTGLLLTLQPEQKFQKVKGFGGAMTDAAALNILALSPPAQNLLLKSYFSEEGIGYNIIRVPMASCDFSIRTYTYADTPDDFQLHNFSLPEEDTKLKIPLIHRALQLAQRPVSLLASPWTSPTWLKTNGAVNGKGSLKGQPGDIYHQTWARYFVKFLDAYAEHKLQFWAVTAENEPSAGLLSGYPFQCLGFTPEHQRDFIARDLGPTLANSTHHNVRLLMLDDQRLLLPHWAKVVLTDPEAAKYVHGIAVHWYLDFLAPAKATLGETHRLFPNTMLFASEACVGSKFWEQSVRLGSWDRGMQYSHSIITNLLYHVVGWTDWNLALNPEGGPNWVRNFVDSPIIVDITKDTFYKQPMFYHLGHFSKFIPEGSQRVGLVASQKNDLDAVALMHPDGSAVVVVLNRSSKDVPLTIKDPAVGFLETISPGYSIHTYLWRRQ
Cytochrome P450 2D6 (Homo sapiens), sequence (P10635 whole entry, looked up): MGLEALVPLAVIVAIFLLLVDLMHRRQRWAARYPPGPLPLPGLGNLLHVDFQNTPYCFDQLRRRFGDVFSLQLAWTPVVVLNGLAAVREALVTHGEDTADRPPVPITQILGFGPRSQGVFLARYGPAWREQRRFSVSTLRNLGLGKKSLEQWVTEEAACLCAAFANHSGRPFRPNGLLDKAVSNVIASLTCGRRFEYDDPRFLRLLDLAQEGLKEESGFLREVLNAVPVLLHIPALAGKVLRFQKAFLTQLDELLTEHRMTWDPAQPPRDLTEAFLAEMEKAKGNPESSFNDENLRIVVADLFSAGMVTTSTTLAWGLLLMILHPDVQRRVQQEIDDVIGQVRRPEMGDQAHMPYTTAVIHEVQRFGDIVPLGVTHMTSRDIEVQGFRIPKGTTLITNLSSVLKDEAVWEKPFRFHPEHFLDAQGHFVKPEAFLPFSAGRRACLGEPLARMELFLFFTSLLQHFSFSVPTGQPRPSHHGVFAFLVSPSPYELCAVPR
Cytochrome P450 3A4 (Homo sapiens), sequence (P08684 whole entry, looked up): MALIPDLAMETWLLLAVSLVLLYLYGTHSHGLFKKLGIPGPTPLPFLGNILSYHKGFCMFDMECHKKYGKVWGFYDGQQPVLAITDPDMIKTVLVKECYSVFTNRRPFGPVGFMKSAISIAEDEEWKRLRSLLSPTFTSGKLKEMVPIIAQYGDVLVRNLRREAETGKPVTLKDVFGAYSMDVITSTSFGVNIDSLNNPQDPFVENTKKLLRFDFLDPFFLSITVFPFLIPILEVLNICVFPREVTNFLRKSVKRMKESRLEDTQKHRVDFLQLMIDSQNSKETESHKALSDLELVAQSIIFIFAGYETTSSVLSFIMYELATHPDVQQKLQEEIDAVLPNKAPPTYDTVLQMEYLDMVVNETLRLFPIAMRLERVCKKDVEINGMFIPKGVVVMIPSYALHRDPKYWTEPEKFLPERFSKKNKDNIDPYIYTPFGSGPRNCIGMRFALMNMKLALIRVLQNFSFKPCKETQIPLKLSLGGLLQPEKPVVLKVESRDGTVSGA
Cytochrome P450 2C19 (Homo sapiens), sequence (P33261 whole entry, looked up): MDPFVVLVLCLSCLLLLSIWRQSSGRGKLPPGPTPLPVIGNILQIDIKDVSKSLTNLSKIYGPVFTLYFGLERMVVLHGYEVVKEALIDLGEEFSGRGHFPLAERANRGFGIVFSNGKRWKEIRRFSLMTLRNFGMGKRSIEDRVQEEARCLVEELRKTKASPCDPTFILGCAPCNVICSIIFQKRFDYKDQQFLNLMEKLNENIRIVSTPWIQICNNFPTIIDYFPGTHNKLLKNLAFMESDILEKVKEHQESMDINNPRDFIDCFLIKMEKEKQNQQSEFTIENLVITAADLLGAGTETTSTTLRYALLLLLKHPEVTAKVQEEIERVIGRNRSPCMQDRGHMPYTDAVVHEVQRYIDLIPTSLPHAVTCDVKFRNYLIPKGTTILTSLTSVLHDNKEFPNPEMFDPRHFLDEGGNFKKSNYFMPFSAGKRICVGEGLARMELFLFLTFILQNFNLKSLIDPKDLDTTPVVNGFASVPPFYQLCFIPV
ATP-dependent 6-phosphofructokinase (Trypanosoma brucei brucei), sequence (O15648 whole entry, looked up): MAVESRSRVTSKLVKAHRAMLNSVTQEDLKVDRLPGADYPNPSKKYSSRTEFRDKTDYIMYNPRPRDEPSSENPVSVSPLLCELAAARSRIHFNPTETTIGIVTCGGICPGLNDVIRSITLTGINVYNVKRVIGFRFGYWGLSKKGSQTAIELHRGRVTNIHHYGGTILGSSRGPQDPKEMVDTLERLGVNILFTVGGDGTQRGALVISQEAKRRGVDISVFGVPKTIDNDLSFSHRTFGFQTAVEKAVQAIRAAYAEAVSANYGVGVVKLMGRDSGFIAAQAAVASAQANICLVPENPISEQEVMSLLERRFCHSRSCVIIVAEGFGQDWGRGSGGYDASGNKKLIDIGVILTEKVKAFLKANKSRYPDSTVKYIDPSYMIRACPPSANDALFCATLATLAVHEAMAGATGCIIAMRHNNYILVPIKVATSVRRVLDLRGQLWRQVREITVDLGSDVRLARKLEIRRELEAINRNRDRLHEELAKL

Turning to `O=C(O)c1c[nH]c2c(ccc3[nH]cc(C(=O)O)c(=O)c32)c1=O`, the Potency in assay [1] is over 11.4 µM; in assay [3], 5.01 µM (active); in assay [6] it was over 9.22 µM. The activity change, negative = inhibition is -0.603% in [2] and 8.43% in assay [4]. Moreover, the activity, negative = inhibition in assay [5] was 13.7%. Moreover, the Potency entry in assay [7] is “inactive”.

Turning to `O=C(O)c1nnsc1-c1csnn1`, the Potency is over 11.4 µM in [1], over 46 µM in [8] and over 9.22 µM in assay [6]. Moreover, the activity change, negative = inhibition in assay [2] was 2.29%; in assay [4] it was 4.42%. The Potency entry in assay [3], in assay [9] and in assay [7] was “inactive” throughout.

With `Sc1ccc2ccccc2c1CNCc1ccccc1`, the Potency in assay [1] was over 11.4 µM; in [3], 1.26 µM (active); in assay [8] it was over 46 µM; in [6], over 9.22 µM; in assay [10] it was 1.26 µM (active). For the same compound, the activity change, negative = inhibition in assay [2] is 12.3%; in [4], -0.525%. Moreover, the Potency entry in [9] and in assay [7] was “inactive” throughout.

On to `O=c1c2ccccc2sc2c(CO)ccc(NCCN3CCCCC3)c12`, for which the Potency is over 11.4 µM in [1]; 1.58 µM (active) in assay [3]; over 46 µM in [8]; over 9.22 µM in [6]; 1.26 µM (active) in [10]. Moreover, the activity change, negative = inhibition in assay [2] is -1.51%; in assay [4], 27.4%. The Potency result in assay [9], in assay [7] and in [11] was “inactive” each time.

Consider `N=c1ccn2c(n1)O[C@H]1[C@@H](OP(=O)(O)O)[C@H](CO)O[C@H]12`, for which the Potency in [1] was over 11.4 µM; in assay [6], over 9.22 µM. Moreover, the activity change, negative = inhibition in assay [2] is 1.47%; in assay [3], -3.1% [at 2.29 µM]; in [4] it was 19.9%. Also, the activity, negative = inhibition in assay [5] was -1.19%. Further, the Potency result in assay [9], in [7] and in assay [12] was “inactive” throughout.

On to `C[C@]12CC[C@H]3c4ccc(O)cc4CC[C@@H]3[C@H]1CC[C@@H]2OP(=O)(O)O`, for which the Potency in assay [1] is over 11.4 µM. The activity change, negative = inhibition in [2] was -3.92%; in assay [3], -11.2% [at 2.29 µM]; in [4] it was 9.37%. Also, the activity, negative = inhibition was 2.17% in assay [5], 12.7% in assay [15] (parasite line A) and 13.6% in assay [15] (parasite line B). Besides, the Potency result (in assay [9]; in assay [7]; in the assay on CP192; with CP203; with W2) was “inactive” throughout. For the same compound, the activation in assay [13] was 11.8%. Also, in assay [14], the call was inactive.

As for `c1c[nH]c(CN2CCOCC2)n1`, the Potency in assay [1] was over 11.4 µM; in assay [8], over 46 µM; in [6], over 9.22 µM. The activity change, negative = inhibition in assay [2] was 6.52%; in [4] it was 6.99%. Moreover, the Potency entry in assay [3], in [9] and in assay [7] was “inactive” each time.

The values are drawn from PubChem BioAssay (NCATS).
